# From the supplement of paper PMC6555819
# Tested on: RXRa homodimer (NR concentration 180 nM)
# Test: PBM binding z-score (relative to random genomic background probes); higher = stronger binding; sequences stand for … in GC…GCGATTGACAGCGTAGAATGAAGG
# How it was run: (§1)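 Ligand-free nuclear receptor dimers were applied to custom Agilent 4×180K protein-binding microarrays whose double-stranded probes carried direct-repeat seeds, single-nucleotide variants, half-site ablations and random human genomic background sequences in 34-nt variable regions. Incubation lasted 1 h. Binding z-scores were computed against the random background probes from regression-normalized fluorescence.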
row,Sequence,PBM binding z-score
1,ATATGTAGGTTATCGGGTCATTCAGTTTGCGCAT,3.47
2,TAGCCTAGGTCATGCGGGCTAGTATAGTGTCGGC,2.92
3,TTACCAAGGTGAAGTTCGTTGATCCCTCTGTAGA,0.97
4,TCAGACAGGTGAACGTAACTCAGGTACGCAGTCG,1.32
5,CCAGACAGGTGAGAAGGTAACTCATCCTCGATTA,0.529
6,TCTATTAGTTGATTAGGGCCACCGAAACAGCGGA,0.411
7,CCTTACGGGTCAAAGTTATAGCACGGGTGGTACG,5.29
8,CCTAGCAGGCCAATCTGGGTCACTCACGGCTTGA,0.802
9,CCGAGTAGGTTTTGGGGCATTCAGGCAACGGTGA,-0.246
10,TAGCCTAGGTCATGGGGCCAGTATAGTACGCATC,3.6
11,CCGATTAGGTTATGGGGCATTCAGGCAACGGTGA,0.612
12,CGAACGAGCGCATGAGTTGATAGCAAATGCCGAT,-0.236
13,CGTCCAAGGTCATAGGAGGTCTGTGAAGACAGAT,6.11
14,CGTCCAAGGTCATAGGATGTCAGTGAAGACAGAT,6.11
15,ACTAGCAGGCCAAGGGTCACTCATGATTAGTCCG,4.18
16,CCTCTTAGTTGACCATAAGGGCAACCGAAGCTCG,0.712
17,ATATGTAGGTTACATCCGGGGCATTCAGGCTATG,1.12
18,CCTAGCAGGCCAATCTGGGCCACTCAAGGCTTGA,-0.923
19,CGTCCTAGGTCAAGGTCAGTGAAAGAGACTCGAA,4.55
20,GGAACGAGGGCAAGTTGGTAGCAGAGTTTGATGG,0.826

row,Sequence,PBM binding z-score
1,ACAGACAGGTGAGTGAAGGTTACTCAGCTGGACG,0.869
2,ACTTACGGGTCAACGAGGTGATAGCACGCGTATA,5.47
3,AGAACGAGGACACGCTGAGTTGATAGCAGAGTAG,-0.00543
4,AGAACGAGGGCAATGTGTTGATAGCACGGGTGGC,0.945
5,ACTTACGGGTCAACGAGGTTATATCACGCGTATA,6.14
6,GCTCGAAGGACAAGGTCAGAGCTTTGTCCGTAGA,2.51
7,CCTACTGGGCCATCCGGTCATTGATATCAACGTT,0.106
8,TTTATTAGTTGATTAGGGCAACCGAAACAGCGGA,0.586
9,CCTTACGGGTCACGAGGGTATAGCACGACGAGCG,6.79
10,CTCGAAAGGTCGGTTGAGATGAGTATACGGATAA,2.01
11,GTTATTAGTTGAAAGGGCAACCGAATGATTCTCG,1.64
12,ATCTCTAGGTAAGACGCAGTTCAGTGAAGAACGC,-0.00227
13,TCACATAGGTAAACAGGTGAAAGTCCGTAAGTTA,1.12
14,ATGGAAAGGTCGACGAGGTGAGTATACACCGTTT,4.19
15,CTACCAAGGTGATCAAGGTCGTTGATTACTATTC,1.11
16,ATCGAAAGGTCGTGAGGTGAGAATACAGAAAGGC,5.3
17,CCTAGTTGGTCAAGGTTACACACGCTATAGGTAC,1.48
18,TCTAGTTGGTCACTGAGGTCACACACGACGGGTA,5.14
19,AGAACGGGGGCACGCTGAGTTGATAGCAGAGTAG,2.94

# Tested on: THRa:RXRa (NR concentration 90 nM, RXRa partner concentration 90 nM)
# Test: as above
# How it was run: as §1
row,Sequence,PBM binding z-score
1,ATATGTAGGTTATCGGGTCATTCAGTTTGCGCAT,3.23
2,TAGCCTAGGTCATGCGGGCTAGTATAGTGTCGGC,3.15
3,TTACCAAGGTGAAGTTCGTTGATCCCTCTGTAGA,1.8
4,TCAGACAGGTGAACGTAACTCAGGTACGCAGTCG,0.679
5,CCAGACAGGTGAGAAGGTAACTCATCCTCGATTA,0.505
6,TCTATTAGTTGATTAGGGCCACCGAAACAGCGGA,1.09
7,CCTTACGGGTCAAAGTTATAGCACGGGTGGTACG,2.3
8,CCTAGCAGGCCAATCTGGGTCACTCACGGCTTGA,3.47
9,CCGAGTAGGTTTTGGGGCATTCAGGCAACGGTGA,0.595
10,TAGCCTAGGTCATGGGGCCAGTATAGTACGCATC,3.49
11,CCGATTAGGTTATGGGGCATTCAGGCAACGGTGA,1.19
12,CGAACGAGCGCATGAGTTGATAGCAAATGCCGAT,-0.516
13,CGTCCAAGGTCATAGGAGGTCTGTGAAGACAGAT,4.63
14,CGTCCAAGGTCATAGGATGTCAGTGAAGACAGAT,4.28
15,ACTAGCAGGCCAAGGGTCACTCATGATTAGTCCG,2.31
16,CCTCTTAGTTGACCATAAGGGCAACCGAAGCTCG,2.07
17,ATATGTAGGTTACATCCGGGGCATTCAGGCTATG,1.83
18,CCTAGCAGGCCAATCTGGGCCACTCAAGGCTTGA,1.24
19,CGTCCTAGGTCAAGGTCAGTGAAAGAGACTCGAA,3.82
20,GGAACGAGGGCAAGTTGGTAGCAGAGTTTGATGG,1.41

row,Sequence,PBM binding z-score
1,ACAGACAGGTGAGTGAAGGTTACTCAGCTGGACG,1.68
2,ACTTACGGGTCAACGAGGTGATAGCACGCGTATA,3.86
3,AGAACGAGGACACGCTGAGTTGATAGCAGAGTAG,3.15
4,AGAACGAGGGCAATGTGTTGATAGCACGGGTGGC,0.861
5,ACTTACGGGTCAACGAGGTTATATCACGCGTATA,4.04
6,GCTCGAAGGACAAGGTCAGAGCTTTGTCCGTAGA,2.65
7,CCTACTGGGCCATCCGGTCATTGATATCAACGTT,0.75
8,TTTATTAGTTGATTAGGGCAACCGAAACAGCGGA,0.999
9,CCTTACGGGTCACGAGGGTATAGCACGACGAGCG,3.56
10,CTCGAAAGGTCGGTTGAGATGAGTATACGGATAA,1.72
11,GTTATTAGTTGAAAGGGCAACCGAATGATTCTCG,1.18
12,ATCTCTAGGTAAGACGCAGTTCAGTGAAGAACGC,0.223
13,TCACATAGGTAAACAGGTGAAAGTCCGTAAGTTA,0.714
14,ATGGAAAGGTCGACGAGGTGAGTATACACCGTTT,3.7
15,CTACCAAGGTGATCAAGGTCGTTGATTACTATTC,2.71
16,ATCGAAAGGTCGTGAGGTGAGAATACAGAAAGGC,3.49
17,CCTAGTTGGTCAAGGTTACACACGCTATAGGTAC,2.16
18,TCTAGTTGGTCACTGAGGTCACACACGACGGGTA,4.47
19,AGAACGGGGGCACGCTGAGTTGATAGCAGAGTAG,2.9
